Rows were chosen to be rich in hits. Some 21% of all compounds tested hit in one or more screens of this group.
VP16 counter: inhibits Gal4-VP16 luciferase reporter, ROR gamma counter-screen; Drosophila S2 Gal4-VP16 UAS-luciferase, luminescence, 20 h; Potency, µM (series often up to 53.6 µM), without a hit: top-dose activity, negative = inhibition, actives largely listed as inhibitors; 3.5% of 310,000 active;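 also: Gal4-VP16 expression switched on by copper sulfate through the metallothionein promoter; potency is read from the fitted curve at half-maximal effect; nearly all actives have a fitted effect of over 50% in size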
ELG1 repair inh: ELG1-dependent DNA repair inhibition; HEK293T ELG1-luciferase reporter, luminescence, 16 h; DNA damage induced by 5-fluorouridine; Potency, µM (doses to about 46.1 µM), for the others: at the top dose activity change, negative = inhibition, actives largely listed as inhibitors; 2.3% of 330,000 active; also: potency is read from the fitted curve at half-maximal effect; nearly all actives have a fitted effect of over 55% in size
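Overnight (16 hr) co-exposure of 2,000 cells/well to 5-fluorouridine and compound at 37 °C preceded detection. Luciferase was quantified via ONE-Glo luminescence; loss of signal denotes inhibition.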
DT40 TDP1 no CPT: qHTS for Inhibitors of human tyrosyl-DNA phosphodiesterase 1 (TDP1): qHTS in cells in absence of CPT. DT40 Tdp1-/- hTDP1 cells, no CPT, ATP luminescence, 48 h. Potency, µM (highest dose often 46.2 µM), without a hit: at the top dose activity change, negative = growth inhibition, usual class: inhibitors. 15% of 420,000 active. AID 686978, 2013; also: potency is read from the fitted curve at half-maximal effect; nearly all actives have a fitted effect of over 55% in size
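Luminescent ATP content (CellTiter-Glo) served as the growth readout. Knockout chicken DT40 cells expressing human TDP1 were exposed to compounds without camptothecin for a minimum 48 hr at 37 °C.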
DT40 TDP1 CPT: DT40-hTDP1 cell growth loss with CPT. Potency, µM (titrated, usually from 46.2 µM), inactives show at the highest dose activity change, negative = growth inhibition, actives largely listed as inhibitors. chicken DT40 Tdp1-/-;hTDP1 cells + 20 nM CPT, ATP luminescence, 48 h. 12% of 420,000 active; also: potency is read from the fitted curve at half-maximal effect; nearly all actives have a fitted effect of over 55% in size
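Chicken DT40 Tdp1-/- cells complemented with human TDP1, 400 cells/well, exposed to compounds plus 20 nM camptothecin for at least 48 h at 37 C; viability read as ATP content by CellTiter-Glo luminescence.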
IL-1B inflam inh: inflammasome signaling inhibition, IL-1 beta readout; 4.7% of 360,000 active; activity change, % at 57.5 µM; THP-1 LPS/ATP IL-1B secretion, AlphaLISA, 16 h; active compounds read low; AID 743279; in the data active = activity change below about -50%; inconclusive = mostly about -30% to -49%
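THP-1 cells pretreated 1 hr with compounds (up to 57.5 uM final), then stimulated with LPS (250 ng/mL final) plus ATP (1.25 mM final); secreted IL-1B measured by AlphaLISA after 16 hr, decreased signal indicating inhibition.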
RORgamma inh: ROR gamma (mouse) transcription inhibition; Drosophila S2 Gal4-RORgamma UAS-luciferase reporter, 20 h; 5.4% of 310,000 active; AID 2551; Potency, µM (highest dose often 53.6 µM), for inactives: at the highest dose activity change, negative = inhibition, most hits filed as inhibitors; P51450; also: potency is read from the fitted curve at half-maximal effect; nearly all actives have a fitted effect of over 60% in size
Target sequence (P51450 whole entry, looked up, the tested form may be a part): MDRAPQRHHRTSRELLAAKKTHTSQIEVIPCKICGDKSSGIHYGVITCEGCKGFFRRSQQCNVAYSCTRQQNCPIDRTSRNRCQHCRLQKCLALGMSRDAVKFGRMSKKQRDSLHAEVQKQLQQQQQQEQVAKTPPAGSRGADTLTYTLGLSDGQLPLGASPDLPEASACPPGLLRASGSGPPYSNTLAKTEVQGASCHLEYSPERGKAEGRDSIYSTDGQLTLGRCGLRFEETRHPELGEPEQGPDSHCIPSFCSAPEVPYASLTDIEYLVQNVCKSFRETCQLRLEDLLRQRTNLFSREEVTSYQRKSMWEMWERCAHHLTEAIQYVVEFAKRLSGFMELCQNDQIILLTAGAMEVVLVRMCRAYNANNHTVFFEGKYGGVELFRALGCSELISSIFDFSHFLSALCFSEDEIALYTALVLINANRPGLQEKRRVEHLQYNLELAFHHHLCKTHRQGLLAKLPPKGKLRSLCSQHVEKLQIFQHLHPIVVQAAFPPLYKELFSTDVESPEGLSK
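Using a luciferase readout, inhibitors were identified by reduced reporter activity in Drosophila cells coexpressing a copper-inducible Gal4–ROR gamma fusion and UAS-driven Photinus luciferase, incubated 20 hr after 700 uM copper sulfate.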
* = called active by the depositor; ? = inconclusive; / = no result shown; [ ] = remark or other dose. Unless noted, calls follow the shape of the dose curve; as a rule, active = well fitted curve in the direction sought with a large enough effect; inconclusive = small, poorly fitted or top-dose-only effect, or another doubt; inactive = no such curve, though single readings can be large; an effect the other way counts as inactive or inconclusive. % is scaled to controls: 0 for no effect and ±100 for the full control effect.

SMILES | VP16 counter | ELG1 repair inh | DT40 TDP1 no CPT | DT40 TDP1 CPT | IL-1B inflam inh | RORgamma inh
O=C(Nc1nc(-c2ccc(Cl)s2)cs1)c1ccccc1 | ? | -4.4% | ? | ? | -5.3 | -19.8%
O=C(NCCCN1CCN(c2ccccc2)CC1)c1ccc2nc(CCc3ccccc3)oc2c1 | / | / | 4.61µM* | 3.66µM* | / | /
O=C(CN1C(=O)c2ccccc2S1(=O)=O)c1cccc(Br)c1 | -17.5% | 8.2% | -4.4% | 3.6% | 4.0 | ?
CNc1cc(-c2ccccc2CN(C)C)ncn1 | 9.0% | / | -9.1% | -7.4% | / | -3.3%
O=[N+]([O-])c1ccc(O)c(/C=N/n2cnc3ccccc32)c1 | ? | 20.6µM* | ? | ? | 24.2 | ?
CCN(c1ccccc1)S(=O)(=O)c1csc(C(N)=O)c1 | 2.9% | 0.3% | -28.9% | ? | 11.5 | 3.6%
O=C(CNCCc1ccc(Cl)cc1)Nc1ccc(C(=O)N2CCCCC2)cc1 | -8.0% | -0.8% | ? | ? | -14.9 | 34.6%
CC(OC(=O)c1ccccc1C(=O)N(C)c1ccccc1)C(=O)Nc1ccccc1[N+](=O)[O-] (stereo not drawn) | / | 1.1% | -31.5% | -27.6% | 6.4 | /
O=C(/C=C/c1ccc2c(c1)OCO2)Nc1nncs1 | 18.4% | -2.1% | -5.4% | 1.0% | 0.0 | -2.3%
Cc1ccc(CN(Cc2ccco2)C(=O)COc2ccc(Cl)cc2Cl)cc1 | / | / | 18.4µM* | ? | / | /
Cc1csc(NC(=O)C2CCN(S(=O)(=O)c3ccccc3F)CC2)n1 | -4.6% | ? | 25.9µM* | ? | 11.9 | 30.6%
O=C(CSc1nccn1-c1ccc(F)cc1)Nc1nc2ccccc2s1 | / | / | -16.3% | -1.5% | / | /
CCC(C)N1C(=O)N(c2cccc(Cl)c2)C(C)(O)CC1(C)C (stereo not drawn) | 26.3% | 7.0% | -29.1% | ? | -2.4 | 5.01µM*
CCCN(C(=O)Cc1coc2cc(OC)ccc12)C1CCS(=O)(=O)C1 (stereo not drawn) | / | -20.9% | -2.9% | -1.1% | -15.8 | /
CCN1CCN(c2ccc(S(=O)(=O)N3CCCCC3)cc2NC(=O)Cc2ccccc2)CC1 | / | -4.9% | -13.1% | -20.6% | -11.7 | /
COc1ccc(F)c(CN2CCOc3ccc(CN4CCC(O)(c5cccnc5)CC4)cc3C2)c1 | / | / | ? | -6.9%[9.04 µM] | / | /
COc1ccc2[nH]c(=O)c(C(c3nnnn3C3CCCC3)N(C)C3CCCCC3)cc2c1 (stereo not drawn) | 2.3% | 3.1% | ? | ? | -8.7 | 0.9%
N#Cc1ccc(CN2CCN(C(=O)c3cc(C4CC4)nn3-c3ccccc3)CC2)cc1 | / | ? | 20.6µM* | 23.1µM* | -3.4 | /
CC(Nc1nc(-c2ccc(F)cc2)cs1)c1nc2cc(Cl)c(Cl)cc2n1CCCO (stereo not drawn) | / | / | ? | ? | -24.0 | /
O=[N+]([O-])c1ccc2c(c1)C=C/C2=C\c1ccccc1 | / | / | -10.9% | -19.4% | / | /
CCc1nc2ccc(C(=O)NCCc3ccc(OC)c(OC)c3)cc2nc1CC | 1.8% | -13.2% | 23.1µM* | 16.4µM* | -25.8 | 3.1%
N#C/C(=C\C=C\c1ccccc1[N+](=O)[O-])C(=O)NCc1ccccc1 | ? | ? | 6.51µM* | 4.61µM* | -102.5* | 14.1µM*
c1ccc2c(c1)NCCS2 | -3.5% | ? | ? | ? | 9.1 | 14.1%
CCCS/C(N)=N/N=C/c1ccccc1O | 1.41µM* | ? | 18.4µM* | ? | ? | 0.631µM*
COCCCn1c(-c2cccc(Cl)c2)nc2c1c(=O)[nH]c(=O)n2Cc1ccccc1 | 1.1% | ? | 7.31µM* | ? | 12.4 | 5.7%
COc1ccc(OC)c(NC(=O)CNC(=O)c2ccc([N+](=O)[O-])cc2)c1 | -1.1% | ? | ? | ? | 2.8 | 8.0%
